From PubChem BioAssay
Shown are actives, neighbours in structure and some others; about 1% of the full set was active somewhere.
MKP-1 inh = inhibitors of human MKP-1 phosphatase. inhibition, %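 (compounds tested at a single concentration somewhere between 10 and 100 µM)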. 0.15% of 65,000 active. recombinant MKP-1, OMFP hydrolysis fluorescence;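 active = inhibition above about 50%, limit read from the data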;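 note: 0% = DMSO max control wells and 100% = wells with enzyme stopped by NaOH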
Cdc25B block = inhibitors of human Cdc25B phosphatase; P30305; recombinant Cdc25B, OMFP fluorescence Ex485/Em525; inhibition, %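 (compounds tested at 10 µM final in the well)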; 0.1% of 65,000 active; AID 368; in the data active = inhibition above about 50%
Target sequence (P30305 whole entry, looked up): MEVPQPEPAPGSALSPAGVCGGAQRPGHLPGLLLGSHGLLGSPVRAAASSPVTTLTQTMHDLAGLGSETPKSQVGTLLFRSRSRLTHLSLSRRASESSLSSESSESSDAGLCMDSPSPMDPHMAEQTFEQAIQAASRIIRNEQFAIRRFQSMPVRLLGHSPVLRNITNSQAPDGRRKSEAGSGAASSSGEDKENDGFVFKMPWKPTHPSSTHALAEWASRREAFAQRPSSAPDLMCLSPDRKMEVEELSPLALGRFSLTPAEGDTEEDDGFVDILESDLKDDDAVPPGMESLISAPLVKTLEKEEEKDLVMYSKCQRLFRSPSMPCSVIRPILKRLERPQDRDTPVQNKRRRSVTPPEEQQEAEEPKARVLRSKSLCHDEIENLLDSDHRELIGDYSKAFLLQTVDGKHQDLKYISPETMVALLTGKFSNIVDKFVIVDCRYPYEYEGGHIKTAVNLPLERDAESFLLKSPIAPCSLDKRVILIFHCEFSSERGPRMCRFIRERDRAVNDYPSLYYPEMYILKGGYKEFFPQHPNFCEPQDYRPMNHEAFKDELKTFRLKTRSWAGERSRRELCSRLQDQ
Hsp90 inh = displaces geldanamycin probe from tumor Hsp90 | P07900 | inhibition, % at 30 µM | 0.35% of 64,000 active | NCI-N417 lysate Hsp90, Cy3B-geldanamycin FP displacement;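 active = inhibition above 50%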;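 note: 0% = tracer plus lysate wells and 100% = tracer alone without lysate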
PKA kinase inh = PKA (human) kinase inhibition; PKA Kemptide phosphorylation, Kinase-Glo ATP luminescence; 0.1% of 65,000 active; inhibition, % at 6 µM;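 active = inhibition above the screen-wide mean inhibition plus 3 SD, cut at about 21% in these data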
JNK3 inh = JNK3 (human) kinase inhibition | P53779 | purified JNK3 kinase activity, HTS | inhibition, % at 8 µM | 0.61% of 60,000 active | AID 746; in the data active = inhibition above about 17%;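 note: 0% = DMSO and 100% = reference inhibitor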
ROCK2 blocker = ROCK2 (human) kinase inhibition; O75116; purified ROCK2, Kinase-Glo ATP depletion luminescence; inhibition, % at 6 µM; 0.35% of 60,000 active;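 active = inhibition above the screen-wide mean inhibition plus 3 SD, cut at about 18% in these data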;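 note: plate controls were DMSO wells for no effect and Y-27632 control wells after no-enzyme background subtraction for full effect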
Starred values were filed as active, the others as inactive; u = inconclusive; x = not tested or not shown.

SMILES	MKP-1 inh	Cdc25B block	Hsp90 inh	PKA kinase inh	JNK3 inh	ROCK2 blocker
O=C(CCn1c(=S)[nH]c2ccccc2c1=O)N1CCN(c2ccccn2)CC1	-3	-19	-3	7	x	x
c1ccc(-c2n[nH]c3ccccc23)cc1	10	-3	-4	9	84*	-6
CCOC(=O)c1c(C)oc2c1c(C=NCC1CCCO1)c(O)c1ccccc12 (centres undefined)	35	28	64*	2	11	-1
Cn1ncc2c(NCc3ccccc3)ncnc21	-46	-8	-1	1	18*	0
CN(C)CCCNc1ccc(N(O)O)c2cccnc12	x	x	7	x	x	x
O=C1C(=O)N(CCCn2ccnc2)C(c2cccnc2)/C1=C(/O)c1ccc(Cl)cc1 (centres undefined)	2	-5	-6	0	-6	1
O=c1c(O)c(-c2cc(O)c(O)c(O)c2)oc2cc(O)cc(O)c12	x	x	100*	x	x	x
O=c1onc2cnc3ccccc3n12	x	x	22	x	x	x
NC(=O)c1cccc(N)c1	x	x	3	x	x	x
CCOC(=O)c1ccc(NC2c3ncccc3C(=O)N2Cc2ccc(F)cc2)cc1 (centres undefined)	52*	-3	-1	-2	-8	-4
c1ccc(CCCNc2ncnc3nc[nH]c23)cc1	4	-10	0	22*	-1	8
O=C(CCCOc1ccccc1)Nc1ccncc1	-5	-3	0	30*	-6	33*
CC(C)(C)NCC(O)COc1cccc2c1C[C@H](O)[C@H](O)C2 (some centres undefined)	-16	100*	0	-2	-3	3
CC(CCc1ccc(O)cc1)NCCc1ccc(O)c(O)c1 (centres undefined)	x	x	61*	x	x	x
CCc1nc2c(sc3nc(N4CCOCC4)c4c(c32)CC(C)(C)OC4)c(=O)o1	-24	-40	-3	3	2	2
CCc1cc2c(=O)[nH]cnc2s1	-25	0	-7	23*	3	51*
CC(=NCc1ccco1)c1c(C)[nH]n(-c2nc3ccccc3s2)c1=O	-9	-5	-2	0	20*	-20
COc1ccc(-c2nnc3ccc(SCC(=O)N4CCN(c5ccccc5)CC4)nn23)cc1OC	30	11	-4	-1	1	1
COC(=O)c1sccc1NC(=O)C1CC=CCC1C(=O)O (centres undefined)	26	0	2	13	28*	9
CC(C)CN(C)c1nc(N)c(C(=O)N=C(N)N)nc1Cl	x	x	1	x	x	x
N[C@@H](Cc1ccc(O)c(O)c1)C(=O)O	x	x	30	x	x	x
O=C(Cn1cnc2ccccc2c1=O)Nc1ccc2c(c1)OCCO2	25	0	2	-4	3	-3
Cc1nc2ccc(S(=O)(=O)NC(C(=O)N3CCn4c3nc3ccccc34)C(C)C)cc2s1 (centres undefined)	13	-4	-2	10	7	-2
O=C(c1ccc(Cl)cc1)N1CCN(c2nc(N3CCCCC3)nc(N3CCCCC3)n2)CC1	-1	5	x	x	x	x
CC(Cc1ccc(O)c(O)c1)C(C)Cc1ccc(O)c(O)c1 (centres undefined)	22	3	103*	-2	-3	4
SMILES	MKP-1 inh	Cdc25B block	Hsp90 inh	PKA kinase inh	JNK3 inh	ROCK2 blocker
CCOC(=O)C1=C(C)NC(=O)NC1c1ccc(OCCO)c(OC)c1 (centres undefined)	-4	-11	-5	-1	2	5
Cc1nc2ccc(S(=O)(=O)NC(C(=O)NCc3ccco3)C(C)C)cc2s1 (centres undefined)	13	60*	-3	-6	-8	-1
CCOc1ccc(Nc2cc(C)nc(-n3nc(C)cc3C)n2)cc1	-5	6	-1	3	2	7
Cc1ccc(NC(=O)CC2SCCNC2=O)cc1Cl (centres undefined)	-20	-1	54*	4	-3	9
CCn1c(CSc2nccn2C)nc2cc(C(=O)O)ccc21	6	-4	89*	1	-10	-3
Fc1cc2nc(-c3ccncc3)[nH]c2cc1F	6	-6	x	24*	x	x
O=C(CCn1c(=O)[nH]c2ccccc2c1=O)Nc1ccccc1	11	102*	0	6	2	4
Cc1cccc(N2CCN(C(=O)c3cn(C)c(=O)c4c3c3ccccc3n4C)CC2)c1C	33	0	0	1	-1	169*
CCOC(=O)CCc1nc2ccccc2[nH]1	13	-27	-1	3	4	2
CSc1ncc(Cl)c(C(=O)C(C#N)c2nc3c(C)cc(C)cc3c(=O)[nH]2)n1 (centres undefined)	u	8	-3	6	7	5
COc1ccc2ncn(-c3ccccc3)c2c1	-6	16	0	11	30*	-2
COc1ccc(-n2c(SCC(=O)N3CCCC3)nc3c([nH]c4ccccc43)c2=O)cc1	54*	-42	-3	4	0	4
COCCCNC(CC(=O)Nc1ccc(N(C)C)cc1)C(=O)O (centres undefined)	-9	-12	-1	4	-5	2
N#Cc1cccc2cnccc12	4	6	3	18	5	14
N#CC1=C(N)N2C(=C(C#N)C13CCCCC3)SC1CCCCC12O (centres undefined)	3	63*	-5	-1	-3	5
CNC(=O)[C@H]1O[C@@H](n2cnc3c(NCc4cccc(I)c4)ncnc32)C(O)[C@H]1O (some centres undefined)	x	x	-3	x	x	x
COc1ccc(-c2nc(CN3CCC(C(=O)NC(C)C)CC3)c(C)o2)cc1OC	1	-6	-1	0	2	3
C#C[C@]1(O)CC[C@H]2[C@@H]3CCC4=Cc5oncc5CC4(C)[C@H]3CCC21C (some centres undefined)	x	x	1	x	x	x
CC(=O)[C@]1(O)Cc2c(O)c3c(c(O)c2[C@@H](O[C@H]2C[C@H](N)[C@H](O)[C@H](C)O2)C1)C(=O)c1ccccc1C3=O	x	x	156*	x	x	x
COc1ccc(COC(=O)C2=C(C)NC(=O)NC2c2ccc(O)c(OC)c2)cc1 (centres undefined)	0	-6	-3	8	27*	3
Cc1cc(N2CCN(C3CCCC3)CC2)n2nc(C)c(-c3ccccc3)c2n1	0	1	-5	7	0	4
CC(=O)c1cccc(NC(=O)C2CCCC2)c1	-3	-12	x	x	x	x
COC1=C(OC)C(=O)c2ccccc2C1=O	x	x	93*	x	x	x
CC1CC(C)CN(c2nc3c(c(=O)[nH]c(=O)n3C)n2CCSc2nc3ccccc3o2)C1 (centres undefined)	9	1	-1	6	-3	-2
